Measurements as given in PubChem BioAssay (EPA / NIEHS).
Inconclusive results are not listed. Active and inactive are the calls of the source. Rule for the calls, unless noted: active = hit-call score of the fitted dose curve at least 0.9, where 1 is the maximum; inactive = score below 0.9.

Experiments:
[1] = target: Oxysterols receptor LXR-alpha (Homo sapiens) (UniProt Q13133); test: ATG_LXRa_TRANS: Attagene TRANS-FACTORIAL HepG2 Assay for human Liver X Receptor alpha (LXRa) (AID 2282980; active = hit-call score of the fitted dose curve at least 0.9, where 1 is the maximum); conditions: HepG2 Attagene TRANS reporter, LXRa transactivation
Chain of Oxysterols receptor LXR-alpha (Homo sapiens) (Q13133 whole entry, looked up, the tested form may be a part): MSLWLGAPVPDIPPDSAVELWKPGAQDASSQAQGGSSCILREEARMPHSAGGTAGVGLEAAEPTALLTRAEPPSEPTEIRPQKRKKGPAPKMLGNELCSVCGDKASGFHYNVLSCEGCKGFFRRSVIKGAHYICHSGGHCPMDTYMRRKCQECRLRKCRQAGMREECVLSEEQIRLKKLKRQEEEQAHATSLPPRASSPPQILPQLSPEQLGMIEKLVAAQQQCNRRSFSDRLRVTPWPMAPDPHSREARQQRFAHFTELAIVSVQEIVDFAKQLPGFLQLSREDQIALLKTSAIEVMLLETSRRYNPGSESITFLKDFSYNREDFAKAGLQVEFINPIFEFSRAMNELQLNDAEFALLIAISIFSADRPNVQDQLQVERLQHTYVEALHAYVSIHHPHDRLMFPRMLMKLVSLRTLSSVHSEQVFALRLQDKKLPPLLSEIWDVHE
Outline: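 HepG2 cells were transiently transfected with multiplexed reporter units driven by chimeric LXRa–GAL4 fusion proteins, then dosed for 24 h. Reporter mRNA was quantified by RT-PCR, fluorescent labelling and capillary electrophoresis; gain of signal fitted against DMSO baseline.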

[2] = target: Hepatocyte nuclear factor 4-alpha (Homo sapiens) (UniProt P41235); test: ATG_HNF4a_TRANS: Attagene TRANS-FACTORIAL HepG2 Assay for human Hepatocyte Nuclear Factor 4 alpha (HNF4a) (AID 2282982; active = hit-call score of the fitted dose curve at least 0.9, where 1 is the maximum); conditions: HepG2 HNF4a transactivation reporter, mRNA readout
Chain of Hepatocyte nuclear factor 4-alpha (Homo sapiens) (P41235 whole entry, looked up): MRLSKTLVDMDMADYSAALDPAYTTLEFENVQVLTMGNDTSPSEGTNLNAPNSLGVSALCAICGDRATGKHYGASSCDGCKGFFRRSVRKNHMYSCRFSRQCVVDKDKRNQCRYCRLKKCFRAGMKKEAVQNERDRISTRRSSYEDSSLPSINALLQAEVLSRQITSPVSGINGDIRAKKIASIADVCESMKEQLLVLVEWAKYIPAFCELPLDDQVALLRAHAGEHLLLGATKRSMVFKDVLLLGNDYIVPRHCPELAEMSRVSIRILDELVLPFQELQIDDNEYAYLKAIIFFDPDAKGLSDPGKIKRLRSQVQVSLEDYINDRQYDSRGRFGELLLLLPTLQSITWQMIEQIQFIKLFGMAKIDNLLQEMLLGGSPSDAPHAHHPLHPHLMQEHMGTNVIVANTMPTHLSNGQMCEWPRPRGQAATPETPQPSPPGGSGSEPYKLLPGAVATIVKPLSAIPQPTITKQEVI
Outline: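 Multiplexed reporter assay: transfected HepG2, 24 h exposure, total RNA → oligo(dT) RT → PCR → 6-FAM extension → HpaI digest → CE fluorescence. DMSO = negative control.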

[3] = ATG_M_06_TRANS: Attagene TRANS-FACTORIAL HepG2 Assay for M06 Transcription Factor (Internal Marker) (AID 2282983; active = hit-call score of the fitted dose curve at least 0.9, where 1 is the maximum;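 note: reporter transcript level by RT-PCR then capillary electrophoresis fluorescence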); conditions: HepG2 Attagene TRANS M06 internal marker reporter
Outline: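 In this multiplexed HepG2 system, compounds are incubated 24 h with cells carrying GAL4-UAS reporter units. Reporter RNA is amplified and resolved by capillary electrophoresis, and induction is scored against DMSO.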

[4] = target: Transcriptional activator Myb (Homo sapiens) (UniProt P10242); test: ATG_Myb_CIS: Attagene CIS-FACTORIAL HepG2 Assay for human Myeloblastosis (Myb) Proto-Oncogene Transcription Factor (AID 2282986); conditions: HepG2 Attagene CIS-FACTORIAL Myb reporter transcription; actives raise or lower the signal
Chain of Transcriptional activator Myb (Homo sapiens) (P10242 whole entry, looked up): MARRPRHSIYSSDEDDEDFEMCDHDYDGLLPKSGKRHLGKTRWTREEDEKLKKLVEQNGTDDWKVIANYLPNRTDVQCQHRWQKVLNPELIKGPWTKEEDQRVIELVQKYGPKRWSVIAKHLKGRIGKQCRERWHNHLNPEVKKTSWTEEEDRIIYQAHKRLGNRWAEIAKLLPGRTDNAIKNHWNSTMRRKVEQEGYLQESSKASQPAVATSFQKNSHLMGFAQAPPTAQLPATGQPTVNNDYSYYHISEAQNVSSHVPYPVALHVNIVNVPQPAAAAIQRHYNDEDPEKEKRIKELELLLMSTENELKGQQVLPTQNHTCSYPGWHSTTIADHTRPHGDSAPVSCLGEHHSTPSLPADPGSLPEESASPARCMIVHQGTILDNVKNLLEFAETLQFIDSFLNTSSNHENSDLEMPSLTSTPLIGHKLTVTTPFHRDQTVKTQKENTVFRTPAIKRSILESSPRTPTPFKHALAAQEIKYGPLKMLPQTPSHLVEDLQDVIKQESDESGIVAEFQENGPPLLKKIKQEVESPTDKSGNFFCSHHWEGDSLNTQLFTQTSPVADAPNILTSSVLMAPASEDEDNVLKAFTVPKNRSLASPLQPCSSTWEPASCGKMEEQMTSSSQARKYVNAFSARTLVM
Outline: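 Steps: transfect HepG2 with cis-regulated reporter units; dose with chemical for 24 h; isolate RNA, reverse-transcribe, PCR-amplify and FAM-label reporter sequences; digest with HpaI; resolve by capillary electrophoresis. Activity fitted in both directions relative to DMSO.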

[5] = target: Nuclear respiratory factor 1 (Homo sapiens) (UniProt Q16656); test: ATG_NRF1_CIS: Attagene CIS-FACTORIAL HepG2 Assay for human Nuclear Respiratory Factor 1 (NRF1) Orphan Gene (AID 2282987); conditions: HepG2 NRF1 cis-element reporter, Attagene multiplex; actives raise or lower the signal
Chain of Nuclear respiratory factor 1 (Homo sapiens) (Q16656 whole entry, looked up, the tested form may be a part): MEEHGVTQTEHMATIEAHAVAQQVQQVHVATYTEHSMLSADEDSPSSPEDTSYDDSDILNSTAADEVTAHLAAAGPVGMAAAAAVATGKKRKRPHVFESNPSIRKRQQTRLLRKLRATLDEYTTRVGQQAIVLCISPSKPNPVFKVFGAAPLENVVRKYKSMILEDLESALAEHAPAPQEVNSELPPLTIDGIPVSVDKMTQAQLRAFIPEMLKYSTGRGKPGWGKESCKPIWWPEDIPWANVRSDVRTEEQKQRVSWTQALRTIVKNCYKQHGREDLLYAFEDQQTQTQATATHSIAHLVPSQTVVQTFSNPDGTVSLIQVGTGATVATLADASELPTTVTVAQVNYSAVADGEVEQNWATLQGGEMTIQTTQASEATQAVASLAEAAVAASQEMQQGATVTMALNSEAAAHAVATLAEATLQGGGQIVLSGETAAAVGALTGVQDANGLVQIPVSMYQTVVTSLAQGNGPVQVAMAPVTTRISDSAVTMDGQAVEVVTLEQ
Outline: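 Fluorescence intensity of labelled reporter cDNA fragments, resolved by capillary electrophoresis, served as readout for NRF1 cis-element activity. Transiently transfected HepG2 cells were dosed for 24 hours; activity in either direction was fitted against DMSO negative control.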

[6] = ATG_NFI_CIS: Attagene CIS-FACTORIAL HepG2 Assay for human Nuclear Factor I (NFI) (AID 2282989); conditions: HepG2 cis-regulatory reporter, NFI response element transcription; actives raise or lower the signal
Outline: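 After transient transfection of HepG2 with cis-promoter reporter constructs and 24 h dosing, RNA is reverse-transcribed, amplified, 6-FAM end-labelled and HpaI-digested before capillary analysis. Bidirectional curve fitting against DMSO.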

[7] = target: Myc proto-oncogene protein (Homo sapiens) (UniProt P01106); test: ATG_Myc_CIS: Attagene CIS-FACTORIAL HepG2 Assay for human Myelocytomatosis (Myc) Proto-Oncogene Transcription Factor (AID 2282990); conditions: HepG2, Attagene cis-reporter transcription factor activity; actives raise or lower the signal
Chain of Myc proto-oncogene protein (Homo sapiens) (P01106 whole entry, looked up, the tested form may be a part): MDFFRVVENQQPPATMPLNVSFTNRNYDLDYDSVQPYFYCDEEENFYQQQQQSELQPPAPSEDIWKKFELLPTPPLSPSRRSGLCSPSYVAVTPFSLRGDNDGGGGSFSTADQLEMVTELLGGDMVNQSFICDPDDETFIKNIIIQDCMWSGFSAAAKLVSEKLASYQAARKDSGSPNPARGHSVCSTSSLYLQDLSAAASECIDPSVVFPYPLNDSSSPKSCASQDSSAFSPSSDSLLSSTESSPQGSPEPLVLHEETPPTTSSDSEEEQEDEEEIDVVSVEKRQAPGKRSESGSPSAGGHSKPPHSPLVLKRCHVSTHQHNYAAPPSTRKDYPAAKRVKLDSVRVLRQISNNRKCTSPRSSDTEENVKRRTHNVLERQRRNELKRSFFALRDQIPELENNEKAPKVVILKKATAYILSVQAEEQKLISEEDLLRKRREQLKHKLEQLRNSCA
Outline: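 After 24 h chemical treatment of HepG2 cells carrying multiplexed cis-regulated reporter constructs, reporter transcripts quantified by RT-PCR and capillary electrophoresis of fluorescent fragments. Gain or loss fitted against DMSO baseline.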

[8] = ATG_NF_kB_CIS: Attagene CIS-FACTORIAL HepG2 Assay for human Nuclear Factor Kappa B (NF-kB) (AID 2282991); conditions: HepG2 Attagene cis-factorial NF-kB reporter mRNA; actives raise or lower the signal
Outline: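 Endogenous transcription factor activity in HepG2 was captured via cis-regulated reporter constructs; after 24 h dosing, reporter mRNA was reverse-transcribed, amplified, fluorescently labelled and sized by capillary electrophoresis, with activity fitted bidirectionally relative to DMSO.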

[9] = ATG_NRF2_ARE_CIS: Attagene CIS-FACTORIAL HepG2 Assay for human Nuclear Factor Erythroid 2 Related Factor 2 (NFR2) response to Antioxidant Response Elements (ARE) (AID 2282992); conditions: HepG2 Attagene ARE/NRF2 reporter, transcription factor activity; actives raise or lower the signal
Outline: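 Endogenous transcription factor activity in human liver HepG2 cells is tracked via a cis-element-driven reporter within a multiplexed set. mRNA induction is read by RT-PCR and capillary electrophoresis after 24 h, with DMSO as baseline.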

[10] = ATG_Oct_MLP_CIS: Attagene CIS-FACTORIAL HepG2 Assay for human Octamer-Binding Transcription Factor (Oct) (AID 2282993); conditions: HepG2 Attagene cis-factorial Oct reporter, mRNA; actives raise or lower the signal
Outline: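 Cells of the HepG2 line express promoter-controlled reporter sequences whose mRNA levels, after 24 h treatment, are measured by RT-PCR and capillary electrophoresis. Increases and decreases are scored relative to DMSO.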

[11] = target: Bile acid receptor (Homo sapiens) (UniProt Q96RI1); test: ATG_FXR_TRANS: Attagene TRANS-FACTORIAL HepG2 Assay for Farnesoid X Receptor (FXR) (AID 2282979; active = hit-call score of the fitted dose curve at least 0.9, where 1 is the maximum;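 note: hits raise reporter mRNA above DMSO so AC50 marks FXR activation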); conditions: HepG2 Attagene TRANS FXR-GAL4 reporter transcription
Chain of Bile acid receptor (Homo sapiens) (Q96RI1 whole entry, looked up, the tested form may be a part): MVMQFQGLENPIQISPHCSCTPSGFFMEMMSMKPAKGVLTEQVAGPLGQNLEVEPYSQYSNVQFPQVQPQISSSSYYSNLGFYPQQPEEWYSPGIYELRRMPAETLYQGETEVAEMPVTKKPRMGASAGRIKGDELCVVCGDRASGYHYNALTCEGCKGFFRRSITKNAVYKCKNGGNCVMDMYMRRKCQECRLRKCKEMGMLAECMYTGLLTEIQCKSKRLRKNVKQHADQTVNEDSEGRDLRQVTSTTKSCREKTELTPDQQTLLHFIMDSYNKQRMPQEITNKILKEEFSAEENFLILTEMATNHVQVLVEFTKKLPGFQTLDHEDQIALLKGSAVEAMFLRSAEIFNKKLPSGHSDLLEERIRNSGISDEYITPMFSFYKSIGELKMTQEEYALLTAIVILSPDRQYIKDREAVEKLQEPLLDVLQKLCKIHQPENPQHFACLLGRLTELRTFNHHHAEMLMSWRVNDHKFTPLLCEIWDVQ
Outline: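 HepG2 cells transiently transfected with reporter constructs in which a chimeric FXR-GAL4 protein drives a GAL4-UAS reporter; 24 h compound exposure. Reporter mRNA measured by RT-PCR, FAM labelling, HpaI digestion and capillary electrophoresis; gain-of-signal versus DMSO.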

[12] = ATG_M_32_TRANS: Attagene TRANS-FACTORIAL HepG2 Assay for M32 Transcription Factor (Internal Marker) (AID 2282984; active = hit-call score of the fitted dose curve at least 0.9, where 1 is the maximum;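 note: transcript level of a background control reporter unit measured by RT-PCR and capillary electrophoresis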); conditions: HepG2 Attagene TRANS M32 internal marker reporter
Outline: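 Cell-based TRANS-format assay in HepG2: exogenous chimeric GAL4 reporter units transiently expressed, compounds applied 24 h. Reporter mRNA detected by RT-PCR plus capillary electrophoresis; this readout is an internal background marker.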

[13] = target: Cellular tumor antigen p53 (Homo sapiens) (UniProt P04637); test: ATG_p53_CIS: Attagene CIS-FACTORIAL HepG2 Assay for human p53 Transcription Factor (AID 2282994); conditions: HepG2 p53 cis-element reporter, Attagene mRNA; actives raise or lower the signal
Chain of Cellular tumor antigen p53 (Homo sapiens) (P04637 whole entry, looked up, the tested form may be a part): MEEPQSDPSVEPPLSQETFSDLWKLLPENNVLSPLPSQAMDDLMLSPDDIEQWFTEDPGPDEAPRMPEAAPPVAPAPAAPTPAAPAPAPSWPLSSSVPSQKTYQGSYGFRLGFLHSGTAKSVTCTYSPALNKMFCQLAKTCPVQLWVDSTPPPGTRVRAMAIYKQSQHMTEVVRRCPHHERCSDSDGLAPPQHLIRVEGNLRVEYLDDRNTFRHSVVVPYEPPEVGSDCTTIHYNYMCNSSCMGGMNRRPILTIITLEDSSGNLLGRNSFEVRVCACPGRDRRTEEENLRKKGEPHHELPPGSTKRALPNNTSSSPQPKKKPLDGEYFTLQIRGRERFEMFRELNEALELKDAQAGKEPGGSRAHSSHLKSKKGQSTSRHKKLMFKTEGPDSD
Outline: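 Steps: transfect HepG2 with multiplexed cis reporter constructs; dose chemicals 24 h; extract RNA, reverse-transcribe, PCR-amplify reporter sequences; FAM-label, HpaI-digest, resolve fragments by CE. Activity fitted both directions relative to DMSO.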

[14] = target: Oxysterols receptor LXR-beta (Homo sapiens) (UniProt P55055); test: ATG_LXRb_TRANS: Attagene TRANS-FACTORIAL HepG2 Assay for human Liver X Receptor beta (LXRb) (AID 2282981; active = hit-call score of the fitted dose curve at least 0.9, where 1 is the maximum); conditions: HepG2 Attagene TRANS GAL4-LXRb reporter, mRNA
Chain of Oxysterols receptor LXR-beta (Homo sapiens) (P55055 whole entry, looked up, the tested form may be a part): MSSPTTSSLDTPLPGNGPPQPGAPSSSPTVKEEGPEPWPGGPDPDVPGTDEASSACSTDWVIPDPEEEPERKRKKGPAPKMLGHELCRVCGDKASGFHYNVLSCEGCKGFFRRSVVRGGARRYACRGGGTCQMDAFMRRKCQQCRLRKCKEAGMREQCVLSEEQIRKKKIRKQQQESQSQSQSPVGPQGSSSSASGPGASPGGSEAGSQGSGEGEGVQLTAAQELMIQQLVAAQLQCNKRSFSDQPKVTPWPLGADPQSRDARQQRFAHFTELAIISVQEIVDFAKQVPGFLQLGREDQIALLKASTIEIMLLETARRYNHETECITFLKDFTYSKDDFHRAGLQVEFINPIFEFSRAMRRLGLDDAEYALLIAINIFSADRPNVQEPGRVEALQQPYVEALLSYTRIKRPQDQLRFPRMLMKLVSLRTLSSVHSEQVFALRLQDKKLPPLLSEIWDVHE
Outline: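 After 24 h of chemical treatment, transfected HepG2 cells yield total RNA; reporter cDNA is PCR-amplified, FAM-labelled, HpaI-cut and run on capillary electrophoresis. Signal reflects chimeric LXRb-Gal4 activity on GAL4-UAS reporters.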

[15] = target: Nuclear receptor subfamily 4 group A member 2 (Homo sapiens) (UniProt P43354); test: ATG_NURR1_TRANS: Attagene TRANS-FACTORIAL HepG2 Assay for human Nuclear Receptor Related Protein 1 (NURR1) (AID 2282985; active = hit-call score of the fitted dose curve at least 0.9, where 1 is the maximum); conditions: HepG2 Attagene TRANS reporter, mRNA readout
Chain of Nuclear receptor subfamily 4 group A member 2 (Homo sapiens) (P43354 whole entry, looked up, the tested form may be a part): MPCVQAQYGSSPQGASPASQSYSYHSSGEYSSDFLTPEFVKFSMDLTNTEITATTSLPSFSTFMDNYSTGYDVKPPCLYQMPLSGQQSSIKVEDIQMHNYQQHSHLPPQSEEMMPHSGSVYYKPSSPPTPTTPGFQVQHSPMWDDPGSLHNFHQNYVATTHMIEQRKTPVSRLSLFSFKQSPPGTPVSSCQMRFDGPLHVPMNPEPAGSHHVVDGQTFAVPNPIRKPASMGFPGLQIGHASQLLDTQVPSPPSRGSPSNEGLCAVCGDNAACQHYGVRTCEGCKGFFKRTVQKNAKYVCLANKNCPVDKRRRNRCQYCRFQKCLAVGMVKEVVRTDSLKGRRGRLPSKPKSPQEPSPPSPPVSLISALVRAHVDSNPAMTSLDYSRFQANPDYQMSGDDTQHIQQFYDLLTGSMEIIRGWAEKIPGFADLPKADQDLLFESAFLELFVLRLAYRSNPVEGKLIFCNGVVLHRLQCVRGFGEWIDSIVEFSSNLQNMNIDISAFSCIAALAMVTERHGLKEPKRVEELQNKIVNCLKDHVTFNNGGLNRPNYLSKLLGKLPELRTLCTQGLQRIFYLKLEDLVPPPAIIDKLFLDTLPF
Outline: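 Measures transcriptional activation by an exogenous NR-Gal4 chimera in transfected HepG2 liver cells. After 24 h, reporter RNA is reverse-transcribed, amplified and resolved by capillary electrophoresis; DMSO defines baseline.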

[16] = BSK_3C_TissueFactor: BioMAP Diversity Plus: 3C Assay for Tissue Factor Biomarker Activity (AID 2282997); conditions: BioMAP 3C HUVEC, tissue factor biomarker readout; actives raise or lower the signal
Outline: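 Readout: Tissue Factor ELISA. Cells: human primary umbilical vein endothelium. Time: 24 h after dosing. Analysis: bidirectional fit, DMSO baseline.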

[17] = BSK_3C_uPAR: BioMAP Diversity Plus: 3C Assay for Urokinase-type plasminogen activator receptor (uPAR) Biomarker Activity (AID 2282998); conditions: BioMAP 3C HUVEC, uPAR biomarker ELISA; actives raise or lower the signal
Outline: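 Endothelial primary cells of human umbilical vein origin received test chemical; 24 h later uPAR was assayed by ELISA. Fitting was bidirectional, DMSO as negative control.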

[18] = BSK_3C_VCAM1: BioMAP Diversity Plus: 3C Assay for Vascular cell adhesion molecule 1 (VCAM1) Biomarker Activity (AID 2282999); conditions: BioMAP 3C HUVEC, VCAM1 ELISA, cytokine-stimulated; actives raise or lower the signal
Outline: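 Activity fitted in both directions relative to DMSO, with ELISA measurement of the surface marker on primary HUVEC (3C) at 24 h post-treatment; parallel SRB staining (0.1% SRB, TCA-fixed, 560 nm) flagged overt cytotoxicity.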

Measured: AC50

CCC(C)N (stereo not drawn)
inactive: [1] | [2] | [3] | [4] | [5] | [6] | [7] | [8] | [9] | [10]

CCOB(OCC)OCC
inactive: [11] | [3] | [12] | [4] | [5] | [6] | [7] | [9] | [10] | [13]

COC(=O)C=Cc1ccccc1
inactive: [1] | [14] | [3] | [4] | [5] | [6] | [7] | [9] | [10]

CCCCCCOc1ccc(N)cc1
inactive: [11] | [3] | [12] | [4] | [6] | [7] | [8] | [10] | [13]
active: [5] 100 µM | [9] 100 µM

CC=C(C)C=CC=C(C)C
active: [9] 26.8 µM | [16] 20 µM | [18] 18.6 µM
not listed: [11] | [12] | [14]
inactive: all other assays above

C=CC(=O)NC(C)(C)C
active: [9] 28 µM
not listed: [1] | [11] | [12] | [13]
inactive: all other assays above

C=C(C)C1CC=C(C)CC1 (stereo not drawn)
inactive: [1] | [14] | [3] | [15] | [4] | [5] | [6] | [9] | [10] | [13]

C=CCCCCCCCCOC(C)=O
inactive: [11] | [2] | [15] | [4] | [5] | [6] | [7] | [9] | [10]

CC(c1cc(C(C)(C)C)cc(C(C)(C)C)c1O)c1cc(C(C)(C)C)cc(C(C)(C)C)c1O
active: [11] 3.42 µM | [16] 0.464 µM
not listed: [1] | [2] | [6] | [12] | [14]
inactive: all other assays above

Nc1ccc(Cl)c(N)c1
inactive: [1] | [3] | [15] | [4] | [5] | [6] | [8] | [9] | [10]

COC(Cc1ccccc1)OC
not listed: [5] | [8] | [11] | [13] | [16] | [17] | [18]
inactive: all other assays above

CC(=O)/C=C/C1C(C)=CCCC1(C)C (stereo not drawn)
inactive: [11] | [12] | [15] | [4] | [5] | [9] | [10]
